From PubChem BioAssay (Tox21) come the findings set out here.

Values joined by “and” are separate entries in the source; they are usually repeats but may differ in a detail not shown here. Identical values can stand only once. Inconclusive results are not listed. A structure can be active in one record and inactive in another. Active and inactive are the calls of the source. Unless noted, calls come from the whole dose curve; as a rule, active = well fitted curve in the direction sought with a large enough effect in the repeat runs; inconclusive = weak or mixed curves; inactive = no such curve, though single readings can be large; an effect the other way counts as inactive or inconclusive.

Assay [1] is described as follows: qHTS assay to identify small molecule agonists of the estrogen receptor alpha (ER-alpha) signaling pathway in the presence of an antagonist - cell viability counter screen (AID 1259386).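 Note: series mostly up to about 92 µM; cells exposed to compounds for 22 h at 37 °C before the viability read; nearly all actives have a fitted effect of over 30% in size.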 The gist of the method:
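The test measures whether compounds kill ER-alpha reporter cells (VM7Luc4E2) under antagonist co-treatment (ICI-182,780, 10.0nM). Fluorescence from CellTiter-Fluor is read after a 22hr exposure.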
On the technique in general: Quantitative high-throughput screening tests each substance at several concentrations.

In assay [2] the target is Progesterone receptor (Homo sapiens) (UniProt P06401). Briefly: qHTS assay to identify small molecule agonists of the progesterone receptor (PR) signaling pathway (AID 1346784; calls by dose curve; note: nearly all actives have a fitted effect of over 30% in size). In short, it runs like this:
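Agonist qHTS: compounds pinned onto 3,000 PR-UAS-bla HEK 293T cells per well in charcoal-stripped serum medium, 16hr at 37C, then beta-lactamase activity measured by LiveBLAzer FRET fluorescence after 2 hours at room temperature.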

Assay [3] in a line: qHTS assay to identify small molecule antagonists of the progesterone receptor (PR) signaling pathway - cell viability counter screen (AID 1346798). Note: nearly all actives have a fitted effect of over 50% in size. Note: potency is the fitted concentration of half-maximal effect. In short, it runs like this:
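Cytotoxicity read as CellTiter-Glo luminescence (30 min, room temperature) in the same wells as the beta-lactamase readout. HEK293T PR-UAS-bla cells in charcoal-stripped 2% FBS received compound and R5020, then 16 h at 37C, 5% CO2.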

Assay [4] can be described thus: qHTS assay to identify small molecule antagonists of the TGF-beta/Smad signaling pathway - cell viability counter screen (AID 1346824). Note: nearly all actives have a fitted effect of over 50% in size. In short, it runs like this: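 Cytotoxicity counter-screen run in the same wells as the beta-lactamase Smad reporter read: CellTiter-Glo luminescence after 30 min at room temperature. HEK 293T SBE-bla cells had 5 hr compound exposure at 37 C with TGF-beta1 (0.25 ng/mL stock).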

In assay [5] the target is Thyrotropin-releasing hormone receptor (Homo sapiens) (UniProt P34981). Briefly: qHTS assay to identify small molecule antagonists of the thyrotropin-releasing hormone receptor (TRHR) signaling pathway (AID 1346877; active = well fitted inhibition curve with a large enough effect in the repeat runs, not every such curve was filed as active; note: series mostly up to about 51 µM). In short, it runs like this:
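Overnight-plated (18 h, 37 °C) HEK293 cells expressing TRHR were dye-loaded 2 h, treated with compound, then stimulated with TRH at 1 nM final. Fluorescence intensity was captured every second for 3 min.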

For assay [6] the target is unchanged. Briefly: qHTS assay to identify small molecule agonists of the thyrotropin-releasing hormone receptor (TRHR) signaling pathway (AID 1346891; calls by dose curve; note: series mostly up to about 58 µM). In short, it runs like this:
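Agonist-mode intracellular calcium readout: kinetic fluorescence over 3 min at 1 s intervals after compound addition to TRHR-HEK293 cells (18 h seeded, 2 h dye-loaded at 37 C). Fifteen concentrations, triplicates.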

A short description of assay [7]: Human pregnane X receptor (PXR) small molecule agonists, qHTS cell viability counter screen (AID 1346977). Note: nearly all actives have a fitted effect of over 50% in size. Note: potency is the fitted concentration of half-maximal effect. The gist of the method:
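Same-well viability read: CellTiter-Fluor added after 23 hr compound exposure, fluorescence measured 1 hr later. Cells were PXR-Luc HepG2 seeded at 2,000/well in 5% charcoal-stripped FBS medium, rested 5 hr before dosing at 37 C.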

Assay [8] can be described thus: Caspase-3/7 induction in CHO-K1 cells by small molecules, qHTS cell viability counter screen (AID 1346979). Note: nearly all actives have a fitted effect of over 35% in size. Note: potency is the fitted concentration of half-maximal effect. In short, it runs like this: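 Cytotoxicity counter screen: CellTiter-Fluor added to compound-treated wild-type CHO-K1 cells at 16 h (37C, 5% CO2), fluorescence measured 1 h later; same wells as caspase-3/7 measurement.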
A short description of assay [9]: Caspase-3/7 induction in CHO-K1 cells by small molecules, qHTS assay (AID 1346980). Note: nearly all actives have a fitted effect of over 15% in size. The gist of the method:
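Luminescent Caspase-Glo 3/7 read (30min, room temperature) quantified apoptosis induction. Cells were wild-type CHO-K1, treated with compound for 17hr at 37 C and 5% CO2.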

The nature of assay [10]: Caspase-3/7 induction in HepG2 cells by small molecules, qHTS cell viability counter screen (AID 1346981). Note: nearly all actives have a fitted effect of over 30% in size. Note: potency is the fitted concentration of half-maximal effect. The gist of the method: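 Treatment of HepG2 cells with DMSO-delivered compounds ran 16 hr at 37 C following a 5-hr pre-incubation of 2,000 cells/well. CellTiter-Fluor fluorescence, read after 1 hr, served as the viability measure in a qHTS format.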
The target in assay [11] is Nuclear receptor subfamily 1 group I member 2 (Homo sapiens) (UniProt O75469). Nature of the assay: Human pregnane X receptor (PXR) small molecule agonists, qHTS assay (AID 1346982). Note: nearly all actives have a fitted effect of over 35% in size. Note: potency is the fitted concentration of half-maximal effect. The gist of the method: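 Stable HepG2 line reporting PXR-mediated CYP3A4 expression via luciferase. Treatment: 24 hr with compounds in DMSO at 37 C. Detection: ONE-Glo luminescence.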
Chain of Nuclear receptor subfamily 1 group I member 2 (Homo sapiens) (O75469 whole entry, looked up): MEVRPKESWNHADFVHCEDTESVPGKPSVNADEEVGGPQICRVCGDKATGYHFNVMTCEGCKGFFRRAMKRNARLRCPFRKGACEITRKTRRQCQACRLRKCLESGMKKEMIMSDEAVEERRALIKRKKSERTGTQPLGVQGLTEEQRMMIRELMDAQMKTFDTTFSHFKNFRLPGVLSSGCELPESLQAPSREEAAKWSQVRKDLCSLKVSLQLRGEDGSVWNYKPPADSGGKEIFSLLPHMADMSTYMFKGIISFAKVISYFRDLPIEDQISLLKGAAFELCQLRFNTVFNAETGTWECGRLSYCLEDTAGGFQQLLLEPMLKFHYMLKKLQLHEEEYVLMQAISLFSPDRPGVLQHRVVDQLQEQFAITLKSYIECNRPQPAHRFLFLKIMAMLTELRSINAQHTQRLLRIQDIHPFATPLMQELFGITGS
For assay [12], the target named is Cytochrome P450 2D6 (Homo sapiens) (UniProt P10635). Briefly: Cytochrome P450 Family 2 Subfamily D Member 6 (CYP2D6) small molecule antagonists: luciferase reporter qHTS assay (AID 1671196). Note: series mostly up to about 120 µM; nearly all actives have a fitted effect of over 50% in size. The gist of the method: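 Chemicals tested for interference with CYP2D6 activity; proluciferin substrate, NADPH regeneration, 1 h at room temperature, luminescent detection.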
Chain of Cytochrome P450 2D6 (Homo sapiens) (P10635 whole entry, looked up): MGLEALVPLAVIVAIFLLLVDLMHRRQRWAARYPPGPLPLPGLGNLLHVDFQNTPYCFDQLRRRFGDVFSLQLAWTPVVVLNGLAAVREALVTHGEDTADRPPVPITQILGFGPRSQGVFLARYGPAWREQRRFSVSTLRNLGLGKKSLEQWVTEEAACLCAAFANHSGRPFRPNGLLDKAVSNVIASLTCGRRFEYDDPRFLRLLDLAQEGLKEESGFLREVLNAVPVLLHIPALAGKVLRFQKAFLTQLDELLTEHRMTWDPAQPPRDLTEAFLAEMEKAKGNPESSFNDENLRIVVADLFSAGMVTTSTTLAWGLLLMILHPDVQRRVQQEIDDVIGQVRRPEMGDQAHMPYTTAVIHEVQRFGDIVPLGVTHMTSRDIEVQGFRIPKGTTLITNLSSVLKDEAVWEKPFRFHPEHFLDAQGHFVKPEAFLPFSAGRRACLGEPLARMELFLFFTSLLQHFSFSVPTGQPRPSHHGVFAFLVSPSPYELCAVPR
For orientation: Reporter assays use an easily measured gene product as a stand-in for the process of interest.

A short description of assay [13]: qHTS assay to identify small molecule agonists of the TGF-beta/Smad signaling pathway (AID 1346859; active = well fitted activation curve with a large enough effect in the signal ratio in the repeat runs, not every such curve was filed as active; the % refers to the signal ratio; note: series mostly up to about 77 µM). The gist of the method:
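Fluorescence (ex 405 nm; em 460 and 530 nm) was read 2 h after LiveBLAzer FRET substrate at RT. The preceding compound treatment of overnight-plated SBE-bla HEK293T cells lasted 5 h at 37 C.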

Assay [14] can be described thus: Caspase-3/7 induction in HepG2 cells by small molecules, qHTS assay (AID 1346978). Note: nearly all actives have a fitted effect of over 15% in size. In short, it runs like this:
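Caspase-3/7 induction was measured by Caspase-Glo 3/7 luminescence (30 min, room temperature) after a 17 hr compound exposure of wild-type HepG2 cells seeded at 2,000 per well and pre-incubated 5 hr.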

Assay [15] has as its target Progesterone receptor (Homo sapiens) (UniProt P06401). Briefly: qHTS assay to identify small molecule antagonists of the progesterone receptor (PR) signaling pathway (AID 1346795; active = well fitted inhibition curve with a large enough effect in the signal ratio in the repeat runs, not every such curve was filed as active; the % refers to the signal ratio). In short, it runs like this:
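Antagonist mode with agonist R5020 at 1 nM final and 16 hr incubation at 37C. Reporter was beta-lactamase driven by UAS in HEK293T (PR-UAS-bla), 2% charcoal-stripped serum; signal from LiveBLAzer FRET substrate, 2 hr at room temperature.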

A short description of assay [16]: qHTS assay to identify small molecule agonists of the progesterone receptor (PR) signaling pathway - cell viability counter screen (AID 1346799; calls by dose curve; note: nearly all actives have a fitted effect of over 45% in size; note: potency is the fitted concentration of half-maximal effect). In short, it runs like this:
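Cytotoxicity measured by CellTiter-Glo luminescence (30 min, RT) in the same wells as the PR beta-lactamase agonist read. Those HEK293T cells had 16 h compound treatment at 37 C in 2% charcoal-stripped FBS medium.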

Assay [17] is described as follows: qHTS assay to identify small molecule agonists of the TGF-beta/Smad signaling pathway - cell viability counter screen (AID 1346829). Note: top concentration of the series differs between compounds; nearly all actives have a fitted effect of over 45% in size. The gist of the method: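 In parallel with the Smad reporter read, viability of HEK 293T cells stably carrying SBE-bla is quantified by ATP luminescence following 5 hr compound treatment.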
In assay [18] the target is Nuclear receptor subfamily 1 group I member 2 (Rattus norvegicus) (UniProt Q9R1A7). Briefly: Rat pregnane X receptor (rPXR) activation by small molecules, qHTS assay (AID 1346983). Note: nearly all actives have a fitted effect of over 20% in size. The settings on record: rPXR luciferase reporter cells, One-Glo luminescence, 24 h; stronger effect = higher value. The gist of the method: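 Luminescent readout (One-Glo luciferase, 30 min room temperature) followed 24 hr compound treatment at 37 C of rPXR cells plated 2,000 per well and preincubated 5hr; qHTS format with compounds delivered in DMSO.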
Chain of Nuclear receptor subfamily 1 group I member 2 (Rattus norvegicus) (Q9R1A7 whole entry, looked up): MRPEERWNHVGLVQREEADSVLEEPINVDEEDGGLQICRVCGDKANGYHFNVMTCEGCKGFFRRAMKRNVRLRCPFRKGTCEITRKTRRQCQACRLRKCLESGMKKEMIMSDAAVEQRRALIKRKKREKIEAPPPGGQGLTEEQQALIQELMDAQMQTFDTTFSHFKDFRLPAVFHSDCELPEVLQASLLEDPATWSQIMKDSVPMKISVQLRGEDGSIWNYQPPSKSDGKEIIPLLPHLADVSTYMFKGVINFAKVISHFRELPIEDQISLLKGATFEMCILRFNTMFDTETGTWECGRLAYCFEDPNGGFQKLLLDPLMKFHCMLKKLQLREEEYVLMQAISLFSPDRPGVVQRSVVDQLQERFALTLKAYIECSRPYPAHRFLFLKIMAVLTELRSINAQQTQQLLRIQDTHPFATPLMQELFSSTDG

Assay [19] deals with Nuclear receptor subfamily 1 group I member 2 (Homo sapiens) (UniProt O75469). Nature of the assay: Human pregnane X receptor (PXR) activation by small molecules, qHTS assay (AID 1346985). Note: nearly all actives have a fitted effect of over 40% in size. The gist of the method: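 DPX-2 cells (HepG2 co-transfected with a PXR response element and a CYP3A4-promoter luciferase construct) were seeded at 2,000 per well, rested 5 hr at 37C, then exposed to DMSO-dissolved compounds for 24 hr. Activation was read as luciferase luminescence.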
% is set by controls: 0 for no effect and ±100 for the full control effect.

Chain of Progesterone receptor (Homo sapiens) (P06401 whole entry, looked up): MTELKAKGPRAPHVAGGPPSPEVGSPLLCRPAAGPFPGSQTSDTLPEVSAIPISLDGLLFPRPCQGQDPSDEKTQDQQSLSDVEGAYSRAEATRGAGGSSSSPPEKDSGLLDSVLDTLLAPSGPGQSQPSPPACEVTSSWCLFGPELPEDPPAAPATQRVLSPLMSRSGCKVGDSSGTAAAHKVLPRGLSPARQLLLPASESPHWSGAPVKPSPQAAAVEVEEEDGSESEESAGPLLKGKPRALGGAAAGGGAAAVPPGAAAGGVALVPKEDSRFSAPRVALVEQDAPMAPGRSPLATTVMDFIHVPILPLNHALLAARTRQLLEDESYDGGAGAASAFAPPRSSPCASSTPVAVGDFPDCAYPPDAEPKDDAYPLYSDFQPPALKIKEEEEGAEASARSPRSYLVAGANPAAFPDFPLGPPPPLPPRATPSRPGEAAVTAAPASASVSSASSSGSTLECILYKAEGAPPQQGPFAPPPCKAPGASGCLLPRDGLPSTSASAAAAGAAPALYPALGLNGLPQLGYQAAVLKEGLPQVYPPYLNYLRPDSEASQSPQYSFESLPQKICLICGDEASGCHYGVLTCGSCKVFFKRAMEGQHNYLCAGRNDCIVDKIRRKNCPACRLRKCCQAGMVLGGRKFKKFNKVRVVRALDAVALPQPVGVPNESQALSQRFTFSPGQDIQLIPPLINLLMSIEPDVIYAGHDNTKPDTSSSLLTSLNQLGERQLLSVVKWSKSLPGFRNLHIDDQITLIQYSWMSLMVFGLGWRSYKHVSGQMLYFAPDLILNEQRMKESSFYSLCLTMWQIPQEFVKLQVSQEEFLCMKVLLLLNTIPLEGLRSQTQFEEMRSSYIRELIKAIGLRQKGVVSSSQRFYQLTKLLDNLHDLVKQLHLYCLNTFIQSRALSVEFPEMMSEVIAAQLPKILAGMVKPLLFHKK
Chain of Thyrotropin-releasing hormone receptor (Homo sapiens) (P34981 whole entry, looked up): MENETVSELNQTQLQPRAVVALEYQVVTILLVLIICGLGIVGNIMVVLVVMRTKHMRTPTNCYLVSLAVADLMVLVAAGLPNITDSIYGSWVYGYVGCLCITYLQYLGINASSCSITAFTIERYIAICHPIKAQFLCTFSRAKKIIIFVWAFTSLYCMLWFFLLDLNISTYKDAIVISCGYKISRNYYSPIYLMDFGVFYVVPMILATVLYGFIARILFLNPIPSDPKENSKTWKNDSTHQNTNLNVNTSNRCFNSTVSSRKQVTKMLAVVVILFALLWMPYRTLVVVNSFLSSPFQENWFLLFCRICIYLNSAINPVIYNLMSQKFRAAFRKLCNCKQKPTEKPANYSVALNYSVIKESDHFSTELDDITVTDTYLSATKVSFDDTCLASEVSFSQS

As to `Cc1c2ccccc2c(C)c2c1ccc1ccccc12`, the Potency entry in [1], in [2], in assay [4], in [5], in [9] and in assay [12] was “inactive” each time. Also, the Potency is 27 µM (active) and 30.6 µM (active) in assay [3]; 61.1 µM (active) in [7]; 61.1 µM (active) in [8]; “inactive and 61.1 µM (active)” in [10]; 30.3 µM (active) and 17.2 µM (active) in assay [11]. In assay [6], the outcome was inactive.

On to `CN(C)Cc1cc(C(C)(C)C)c(O)c(C(C)(C)C)c1`, for which the Potency result in assay [1], in assay [2], in assay [4], in [13], in assay [14] and in assay [8] was “inactive” throughout. Moreover, the Potency entry in assay [9] and in [10] was “inactive” throughout.

On to `CC1=CCC(=C(C)C)CC1`, for which the Potency result in [1], in assay [15], in assay [3], in assay [16], in [4] and in assay [17] was “inactive” each time. Moreover, the Potency result in assay [13], in assay [7], in assay [14], in assay [8], in assay [10] and in assay [12] was “inactive” each time. For the same compound, the Potency in assay [11] is 43.3 µM (active).

Regarding `O=c1oc2cc(O)ccc2c2oc3cc(O)ccc3c12`, the Potency result in assay [1], in assay [2], in assay [3], in [4], in [17] and in assay [5] was “inactive” each time. For the same compound, the Potency entry in assay [7], in [8], in assay [9] and in assay [10] was “inactive” each time. In addition, the result in [6] was inactive.

Consider `O=C(O)Cc1ccc2c(c1)C(=O)c1ccccc1CO2`, for which the Potency entry in [1], in assay [15], in assay [3], in [16], in assay [4] and in assay [17] was “inactive” in each case. Moreover, the Potency entry in assay [7], in [8], in assay [9], in [10], in [11] and in assay [12] was “inactive” in each case.

For `COc1c(C)c2c(c(O)c1C/C=C(\C)CCC(=O)OCCN1CCOCC1)C(=O)OC2`, the Potency entry in assay [1], in assay [2], in assay [4], in assay [5], in assay [7] and in [14] was “inactive” throughout. Moreover, the Potency entry in assay [9], in assay [10], in [19] and in [12] was “inactive” in each case. Besides, the Potency was 0.237 µM (active) in assay [16] and 0.841 µM (active) in assay [8]. Moreover, in assay [6], the outcome was inactive. Further, the max activation in assay [18] is -3.72% (inactive).

Turning to `Cc1c(C)c2c(c(C)c1OC(=O)c1cccnc1)CC[C@@](C)(CCC[C@H](C)CCC[C@H](C)CCCC(C)C)O2`, the Potency entry in assay [1], in assay [15], in [3], in [16], in [4] and in [17] was “inactive” in each case. The Potency result in assay [13], in [7], in assay [8], in assay [10], in assay [19] and in assay [12] was “inactive” in each case. In addition, the max activation in [18] is 0.296% (inactive).

With `S=C([S-])NCCNC(=S)[S-].S=C([S-])NCCNC(=S)[S-].[Mn+2].[Zn+2]`, the Potency result in [1], in [2], in assay [4], in assay [17], in [13] and in [7] was “inactive” each time. Moreover, the Potency result in assay [14], in [9] and in [10] was “inactive” each time. Further, the Potency in assay [11] was 5.31 µM (active).

As for `COc1cc(/C=C/c2ccccc2)oc(=O)c1`, the Potency result in [1], in assay [15], in assay [3], in [16], in [4] and in assay [17] was “inactive” each time. Moreover, the Potency result in assay [5], in assay [7], in [14], in [8], in assay [9] and in assay [10] was “inactive” each time. Also, in assay [12], the Potency result is “inactive”. The outcome in assay [6] was inactive. Moreover, the Potency in assay [11] is 7.96 µM (active).
